Drawing on PubChem BioAssay AID588664 (The Scripps Research Institute Molecular Screening Center, 2011), this text covers inhibition for 91 compounds.

The campaign covered roughly 360,000 compounds. About 1,400 (0.39%) were called active. The full list was thinned out, with actives kept by preference. Unmarked numbers belong to inactive results. Rule as the data show it: active = inhibition above about 5% (passing the limit was not always enough); inactive = the rest.

Tyrosine-protein kinase ABL1 (Homo sapiens) + Ras and Rab interactor 1 (Homo sapiens), sequence (P00519 whole entry, looked up): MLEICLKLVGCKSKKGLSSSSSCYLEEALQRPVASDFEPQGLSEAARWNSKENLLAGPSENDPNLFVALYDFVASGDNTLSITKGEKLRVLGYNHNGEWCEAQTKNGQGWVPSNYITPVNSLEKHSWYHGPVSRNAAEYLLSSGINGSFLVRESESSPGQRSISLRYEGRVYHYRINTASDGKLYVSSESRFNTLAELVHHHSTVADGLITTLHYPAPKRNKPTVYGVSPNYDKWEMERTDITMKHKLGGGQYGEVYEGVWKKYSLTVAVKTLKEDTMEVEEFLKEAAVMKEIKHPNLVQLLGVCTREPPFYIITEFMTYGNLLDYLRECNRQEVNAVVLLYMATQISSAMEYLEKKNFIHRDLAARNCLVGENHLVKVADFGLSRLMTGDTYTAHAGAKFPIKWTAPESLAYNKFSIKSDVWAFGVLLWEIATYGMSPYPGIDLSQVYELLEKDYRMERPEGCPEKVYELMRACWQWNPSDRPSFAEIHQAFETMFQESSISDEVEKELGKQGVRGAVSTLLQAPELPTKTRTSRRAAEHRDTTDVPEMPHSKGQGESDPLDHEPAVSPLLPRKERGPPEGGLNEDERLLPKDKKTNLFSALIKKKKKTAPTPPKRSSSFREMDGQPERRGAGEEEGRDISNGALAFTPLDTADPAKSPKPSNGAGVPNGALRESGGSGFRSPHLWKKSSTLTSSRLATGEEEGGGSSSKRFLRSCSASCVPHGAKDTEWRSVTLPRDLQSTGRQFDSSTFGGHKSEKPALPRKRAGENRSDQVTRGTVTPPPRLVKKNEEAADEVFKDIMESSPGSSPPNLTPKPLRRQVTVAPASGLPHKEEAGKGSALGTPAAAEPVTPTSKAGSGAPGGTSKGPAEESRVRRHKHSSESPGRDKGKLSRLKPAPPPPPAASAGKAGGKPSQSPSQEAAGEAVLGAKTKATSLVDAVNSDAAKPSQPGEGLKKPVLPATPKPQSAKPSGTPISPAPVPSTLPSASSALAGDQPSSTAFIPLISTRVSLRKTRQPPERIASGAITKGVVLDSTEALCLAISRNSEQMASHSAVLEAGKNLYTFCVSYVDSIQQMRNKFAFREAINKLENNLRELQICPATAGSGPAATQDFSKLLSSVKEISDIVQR
Tyrosine-protein kinase ABL1 (Homo sapiens) + Ras and Rab interactor 1 (Homo sapiens), sequence (Q13671 whole entry, looked up): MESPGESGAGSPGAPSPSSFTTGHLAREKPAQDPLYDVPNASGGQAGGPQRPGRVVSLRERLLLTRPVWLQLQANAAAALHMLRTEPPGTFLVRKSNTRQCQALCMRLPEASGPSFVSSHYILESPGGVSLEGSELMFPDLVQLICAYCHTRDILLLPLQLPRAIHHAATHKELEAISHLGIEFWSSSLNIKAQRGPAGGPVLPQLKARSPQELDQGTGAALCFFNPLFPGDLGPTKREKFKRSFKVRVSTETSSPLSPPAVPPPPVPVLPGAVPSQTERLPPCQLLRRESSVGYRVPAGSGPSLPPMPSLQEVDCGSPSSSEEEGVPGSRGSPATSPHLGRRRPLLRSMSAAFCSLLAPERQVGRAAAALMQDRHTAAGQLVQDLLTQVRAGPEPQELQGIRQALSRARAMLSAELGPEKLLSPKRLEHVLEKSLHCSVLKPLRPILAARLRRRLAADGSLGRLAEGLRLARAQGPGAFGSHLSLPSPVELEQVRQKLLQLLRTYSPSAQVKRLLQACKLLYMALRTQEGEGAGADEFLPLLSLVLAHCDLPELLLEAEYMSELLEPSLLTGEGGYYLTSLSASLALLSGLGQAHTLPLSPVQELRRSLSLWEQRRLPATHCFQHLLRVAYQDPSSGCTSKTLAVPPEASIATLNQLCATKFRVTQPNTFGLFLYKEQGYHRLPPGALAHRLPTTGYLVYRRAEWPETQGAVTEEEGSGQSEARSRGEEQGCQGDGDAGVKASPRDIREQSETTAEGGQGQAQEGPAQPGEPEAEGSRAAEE

The test addresses Tyrosine-protein kinase ABL1 (Homo sapiens) + Ras and Rab interactor 1 (Homo sapiens) (UniProt P00519+Q13671). As to the kind of experiment: inhibitors of Rin1-Abl protein binding, primary screen, biochemical, TR-FRET (AID 588664). Particulars: at 7.35 µM, hits give high values.
Consider `Fc1ccc(-c2ccc(CNCc3ccccn3)o2)cc1Cl`, for which the inhibition was -2.17%.

With `O=C1CC2(CCCCC2)Oc2ccc(OCC(=O)N3CCOCC3)cc21`, the inhibition was -3.03%.

For `CCOC(=O)N1CCN(C(=O)C2CCCN(c3ncnc4c3sc3cccc(F)c34)C2)CC1` (stereo unspecified), the inhibition was 6.58% (active).

Regarding `CC1(C(=O)Nc2cccc3c2CCCC3)CCN1C(=O)C1(c2ccccc2)CC1` (stereo unspecified), the inhibition is 1.83%.

As for `COC(=O)c1ccccc1OCC(=O)N1CCN(c2ccc(Cl)cc2)CC1`, the inhibition is 3.93%.

With `O=C(Oc1c(-c2ccco2)oc2ccccc2c1=O)c1cccnc1`, the inhibition was 0.23%.

Turning to `CCOC(=O)CN1CCC(c2ccccc2)CC1`, the inhibition was 1.17%.

Regarding `CCOc1cc(C(=S)N2CCOCC2)ccc1O`, the inhibition is -1.01%.

With `COC(=O)c1c(NC(=O)c2ccc(S(=O)(=O)N3CCOCC3)cc2)sc2c1CCN(C(C)C)C2`, the inhibition was 5.81%.

For `Cn1c(=O)cc(SCC(=O)N2CCCC2)c2cc(Cl)ccc21`, the inhibition was -25.5%.

For the compound `C#CCOCCOCCOCCNc1nc(N2CCN(C(=O)C(Cc3ccc(O)cc3)n3cc(C(N)CC(C)C)nn3)CC2)nc(N2CCN(C(=O)C(Cc3ccc(O)cc3)n3cc(C(N)C(C)CC)nn3)CC2)n1` (stereo unspecified), the inhibition is 14.3% (active).

With `Cc1nn(CC#N)c(=O)n1N(C)c1ncc(C(F)(F)F)cc1Cl`, the inhibition was 2.69%.

`O=C(Nc1nn(Cc2ccccc2F)cc1Br)c1cccs1`: the inhibition was -1.24%.

As to `COCCNC(=O)CSc1nc(N)c(NC(=O)c2ccco2)c(=O)[nH]1`, the inhibition was -1.82%.

Take `CCOC(=O)Cc1ncccc1C(=O)Nc1ccc(OC(F)(F)F)cc1`: the inhibition was -0.49%.

As for `O=C(c1ccc(-n2cnnn2)cc1)N1CCN(C(c2ccccc2)c2ccccc2)CC1`, the inhibition is 1.41%.

Turning to `O=c1[nH]nc(Cc2ccccn2)c2ccccc12`, the inhibition is 1.04%.

In the case of `O=C(C1CCCN(S(=O)(=O)c2ccc([N+](=O)[O-])cc2)C1)N1CCCCC1` (stereo unspecified), the inhibition was 1.73%.

For the compound `COc1cc(C(=O)N/C(=C\c2cn(C)c3ccccc23)C(=O)N2CCOCC2)cc(OC)c1OC`, the inhibition is 3.65%.

As to `Cc1nn(C)cc1S(=O)(=O)N1CCN(c2ccc(F)cc2)CC1`, the inhibition is 1.17%.

With `COc1ccc(N2C(=O)C3CCCN3C2c2cc(OC)c(OC)cc2OC)cc1` (stereo unspecified), the inhibition was -1.54%.

For the compound `Cc1nn(Cc2ccccc2)c(C)c1C(=O)N1CCN(CC(=O)Nc2ccccc2Cl)CC1`, the inhibition was 2.44%.

On to `Cc1ccc(S(=O)(=O)NCCC(=O)NNC(=O)C2COc3ccccc3O2)cc1` (stereo unspecified), for which the inhibition is -0.47%.

As for `CC(C)CNS(=O)(=O)c1ccc(OCC(=O)Nc2ccc3c(c2)OCO3)c(Cl)c1`, the inhibition is -2.64%.

Take `O=C(COc1ccc([N+](=O)[O-])cc1)Nc1cccc(C(=O)Nc2ccccc2C(=O)O)c1`: the inhibition was 2.02%.

In the case of `CNC(=S)NNC(=O)c1ccc(N(C)C)cc1`, the inhibition is 0.47%.

`CN1CCN(C(CNS(=O)(=O)c2cccs2)c2cccnc2)CC1` (stereo unspecified): the inhibition was 1.76%.

For the compound `Cc1nn(C)c(Cl)c1CN1CCC(Oc2ccc(C(=O)N3CCCC3)cc2)CC1`, the inhibition is -0.88%.

On to `NC(=O)c1ccsc1NC(=O)COC(=O)Cc1n[nH]c(=O)c2ccccc12`, for which the inhibition was 1.63%.

For `CC(C)(C)c1ccc(Cn2nnc3c(=O)[nH]c(C4CCCN(C(=O)c5ccco5)C4)nc32)cc1` (stereo unspecified), the inhibition was 0.48%.

In the case of `CCc1cc2c(NC3CCCC3)ncnc2s1`, the inhibition is -2.86%.

On to `Cc1cccc(C)c1NC(=O)CN1CCN(c2ccc(F)cc2)CC1`, for which the inhibition was 2.38%.

As to `COc1ccccc1NC(=O)CSc1nnc(-c2ccoc2C)n1CCc1ccccc1`, the inhibition was 4.08%.

In the case of `Cc1cccc(N(C)C(=O)CN2C(=O)COc3ccc(S(=O)(=O)N4CCCCCC4)cc32)c1`, the inhibition is 9.47% (active).

For the compound `Cc1cc2ccccc2n1CCNC(=O)COc1ccc2ccccc2c1`, the inhibition was 7.69% (active).

On to `C=CCN(C(=O)Cn1ncc2c1-c1cc(C)ccc1OC2)c1ccccc1`, for which the inhibition is 2.13%.

In the case of `O=C(c1ccc(OC2CCN(C/C=C/c3ccc(F)cc3)CC2)cc1)N1CCCCC1`, the inhibition was 4.14%.

Turning to `C=CCn1c(SCC(=O)CC(=O)OCC)nc2cc(C(=O)N3CCC(C(N)=O)CC3)ccc2c1=O`, the inhibition was -1.96%.

`CC1=C[C@H]2Cc3cc(C)cc(C)c3S(=O)(=O)[C@@H]2C=C1`: the inhibition was 3.36%.

Regarding `O=C(Nc1ccc(OC(F)(F)F)cc1)c1ccc2c(c1)no[n+]2[O-]`, the inhibition is 6.4% (active).

Consider `Cc1c(C(=O)Nc2ccccc2)sc2nc3n(c(=O)c12)CCCCC3`, for which the inhibition was -0.6%.

Turning to `C[C@@H](NC(=O)[C@@H]1Cc2ccccc2CN1)C(=O)NC1CCCC1`, the inhibition was 0.01%.

Take `Cc1ccccc1CN1C[C@@H]2C[C@@H](c3ccc4nsnc4c3)N3CCC[C@@]23C1=O`: the inhibition was 8.18% (active).

As to `Cc1ccccc1-c1nnc(SCC(=O)NCc2ccc3c(c2)OCO3)n1C`, the inhibition was 0.29%.

With `CCOC(=O)C1=C(COC(=O)[C@H](C)NS(=O)(=O)c2ccccc2F)NC(=O)NC1C` (stereo partly specified), the inhibition was 2.47%.

On to `C[C@@H]1CN([C@H](C)CO)S(=O)(=O)c2ccc(C#C[C@@H](C)O)cc2O[C@@H]1CN(C)Cc1ccc(-c2ccccc2)cc1`, for which the inhibition is 36.5% (active).

Regarding `Cc1cnc(C)c(N2CCN(C(=O)C3CCC(=O)N(CCc4cccc(F)c4)C3)CC2)n1` (stereo unspecified), the inhibition is -0.04%.

Take `CCOC(=O)CN(C(=O)COc1nc(C)cc(C)c1C#N)c1ccc(Cl)cc1`: the inhibition is 6.34% (active).

As to `C=CCn1c2ccccc2c2nnc(SCc3[nH]c(=O)[nH]c3C(=O)CCCCC(=O)OCC)nc21`, the inhibition was 59.4% (active).

`Cc1ccc(C)c(NS(=O)(=O)c2ccc(OCC(=O)NCc3cccnc3)cc2)c1`: the inhibition was 2.47%.

Regarding `CC(=O)Nc1ccc(NC(=O)CN2C(=O)COc3ccc(S(=O)(=O)N4CCCCC4)cc32)cc1`, the inhibition was 2.56%.

For `C=CCn1cc(C(=O)NCc2ccc(Cl)cc2)c(=O)c2cc(S(=O)(=O)N(CC)CC)ccc21`, the inhibition was 6.23% (active).

`C=CCn1c(SCC(=O)c2c(N)n(C)c(=O)n(C)c2=O)nc2sc(CC)cc2c1=O`: the inhibition was -0.41%.

Take `O=C(NC(c1ccc(-c2ccccc2)cc1)c1cnccn1)C1CCN(CCOc2ccc(Cl)cc2Cl)CC1` (stereo unspecified): the inhibition is -3.71%.

As to `NC(=O)c1ccc(CN2CCC(Cc3ccccc3)CC2)cc1`, the inhibition was 1.83%.

As to `CSc1ncnc2c1ncn2CCCNCc1ccco1`, the inhibition is -1.36%.

Take `Cc1nc(CN2CCN(C(=O)CCc3nnc(Cc4c[nH]c5ccccc45)o3)CC2)cs1`: the inhibition is -2.84%.

Consider `Cc1ccc(C2CC(c3cccc(Br)c3)n3nc(N)nc3N2)cc1` (stereo unspecified), for which the inhibition was 1.76%.

Take `COC(=O)CN1C(C)=Nc2ccc(Br)cc2C1c1ccccc1` (stereo unspecified): the inhibition is 0.76%.

Take `COC(=O)C1=C(N)Oc2c(oc(CO)cc2=O)C1c1c(F)cccc1Cl` (stereo unspecified): the inhibition was 1.15%.

For `COc1ccc(CNC(=O)C2CCCC2)cc1`, the inhibition is -1.61%.

Turning to `O=C(O)c1cccc2c1C(=O)N(C1CCCC1)C2`, the inhibition was -1.46%.

Consider `Cc1ccc(S(=O)(=O)CCC(=O)OCC(=O)N(C)C2CCS(=O)(=O)C2)cc1` (stereo unspecified), for which the inhibition is 6.74%.

As for `COCCNC(=O)COc1ccc(N(C)S(=O)(=O)c2ccc3ccccc3c2)cc1`, the inhibition is 1.04%.

For `CCOC(=O)N1CCC(NC(=O)CCc2ccccc2)CC1`, the inhibition was -0.75%.

Regarding `CCOCCCNC(=O)C(NC(=O)Cc1c[nH]c2ccccc12)c1ccc(OC)cc1` (stereo unspecified), the inhibition is -1.97%.

`COC(=O)c1ccc(COC(=O)C2CCN(S(=O)(=O)c3c(Cl)cccc3Cl)CC2)o1`: the inhibition is 15.2% (active).

For the compound `CS(=O)(=O)N1CCN(C(=O)CSc2ccccc2)CC1`, the inhibition was 2.46%.

Regarding `O=Nc1c(O)cc(O)c2ccccc12`, the inhibition was 12.5% (active).

In the case of `CCCn1c(N)c(C(=O)CSc2nnc(-c3cccnc3)n2-c2ccc(C)cc2C)c(=O)[nH]c1=O`, the inhibition was 12.2% (active).

Turning to `COc1ccc(NC(=O)CSc2nnc(-c3ccccc3F)n2C2CC2)cc1S(N)(=O)=O`, the inhibition is -3.31%.

As for `COc1ccc(N(CC(=O)NC2CCCCC2)S(=O)(=O)c2c(C)[nH]c(=O)[nH]c2=O)cc1`, the inhibition was 0.98%.

On to `CC(C)Cn1cnc2c1c(=O)n(CC(O)c1ccccc1)c(=O)n2CC(C)C` (stereo unspecified), for which the inhibition is 2.26%.

As to `CCOC1CCCCC1NS(=O)(=O)c1ccc(Cl)cc1` (stereo unspecified), the inhibition was -1.9%.

Regarding `COc1cccc(-n2c(SCC(=O)NC3CCS(=O)(=O)C3)nc3ccccc3c2=O)c1` (stereo unspecified), the inhibition was -0.16%.

Consider `CCOCCCNC(=S)Nc1ccc2nc(N3CCN(CC)CC3)cc(C)c2c1`, for which the inhibition was -3.64%.

For `NC1=CC(=O)C(=O)c2cccnc21`, the inhibition was 17.2% (active).

As for `COc1ccc(N2C(=O)C3CCCN3C2c2cccs2)cc1` (stereo unspecified), the inhibition was 7.79% (active).

For the compound `CCOC(=O)N1CCN(C(=O)C2CCN(S(=O)(=O)c3cc(Cl)ccc3OCC)CC2)CC1`, the inhibition was 3.03%.

For the compound `COc1ccc(-c2cc(C(F)(F)F)n3nc(C(=O)N4CCOCC4)c(Cl)c3n2)cc1`, the inhibition is 0.58%.

As for `CCOC(=O)N1CCN(C(=O)c2cn(C)c3ccc(S(=O)(=O)N(CC)CC)cc3c2=O)CC1`, the inhibition is -0.08%.

With `CN(C)c1ccc(/C=N/NC(=O)C(O)c2ccc(Br)cc2)cc1` (stereo unspecified), the inhibition is 0.79%.

Regarding `O=C(NC(=S)Nc1ccc(Br)cc1F)C1CCCCC1`, the inhibition was 6.29%.

`COc1ccc2c(c1)c(=O)c(C(=O)c1ccc(Cl)cc1)cn2CC(=O)Nc1ccc(F)cc1`: the inhibition was -3.04%.

Consider `O=C(CC1SCCNC1=O)Nc1ccc(Cl)cc1` (stereo unspecified), for which the inhibition is 11.9% (active).

In the case of `CCn1c(SCC(=O)Nc2ccc(OC)c(OC)c2)nnc1-c1c[nH]c2ccccc12`, the inhibition was 3.38%.

In the case of `CC(=O)Nc1ccc(CN2CCC(Oc3ccc(C(=O)N4CCCC4)cc3)CC2)cc1`, the inhibition was 7.35% (active).

As to `CCOC(=O)N1CCN(C(=O)C2CCN(Cc3ccc(OC)cc3OC)CC2)CC1`, the inhibition was 0.29%.

`CCOc1ccc(CNC(=O)C2CCCN(c3nnc(C)c4c(C)n(-c5ccccc5)nc34)C2)cc1` (stereo unspecified): the inhibition was 20.2% (active).

In the case of `CCOC(=O)N1CCC(c2cc(=O)n(-c3ccccc3)[nH]2)CC1`, the inhibition is 11.4% (active).

As to `CCOc1ccccc1NC(=O)COc1ccc(S(=O)(=O)N2CCCC2)cc1`, the inhibition was 2.38%.
